Compounds with a hit are over-represented: about 32% of the library has one in this group of screens.
PostGolgi yeast: growth inhibition of a yeast mutant, post-Golgi transport screen | AID 739 | hit rate 0.9% among 98,000 | post-Golgi transport phenotypic cell assay | inhibition, % at 10 µM;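 note: yeast cells grown in 1536-well plates; yeast grown about 18 h at 30C before absorbance read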
PostGolgi ctrl: growth of the yeast control strain, post-Golgi counter-screen | efflux-deficient yeast background strain, growth absorbance A615, 16 h | inhibition, % at 10 µM | hit rate 5% among 98,000 | AID 738
CYP2C9 inhib: inhibitors of human CYP2C9; hit rate 20% among 96,000; AID 777; inhibition, % at 5 µM; CYP2C9 Supersomes, luciferin-H conversion, luminescence; P11712;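 active = blocking of liver enzyme CYP2C9 beyond about 50% at 5 µM, limit read from the data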
CYP2C9 act: increases human cytochrome P450 2C9 activity | hit rate 1.4% among 96,000 | activation factor at 5 µM | recombinant CYP2C9, luciferin-H conversion, luminescence; active compounds read high; factor 1 = untreated enzyme, 0 = blocked | P11712;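 active = activation factor of 2 or more for CYP2C9 at a 5 µM dose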
CYP2C19 inh: human CYP2C19 inhibition; inhibition, % at 5 µM; hit rate 21% among 96,000; AID 778; P33261; CYP2C19 Supersomes, luciferin-H EGE luminescence, 30 min;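 active = CYP2C19 inhibition above a set limit at 5 µM in the primary screen, cut at about 50% in these data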
Target sequence (P33261 whole entry, looked up): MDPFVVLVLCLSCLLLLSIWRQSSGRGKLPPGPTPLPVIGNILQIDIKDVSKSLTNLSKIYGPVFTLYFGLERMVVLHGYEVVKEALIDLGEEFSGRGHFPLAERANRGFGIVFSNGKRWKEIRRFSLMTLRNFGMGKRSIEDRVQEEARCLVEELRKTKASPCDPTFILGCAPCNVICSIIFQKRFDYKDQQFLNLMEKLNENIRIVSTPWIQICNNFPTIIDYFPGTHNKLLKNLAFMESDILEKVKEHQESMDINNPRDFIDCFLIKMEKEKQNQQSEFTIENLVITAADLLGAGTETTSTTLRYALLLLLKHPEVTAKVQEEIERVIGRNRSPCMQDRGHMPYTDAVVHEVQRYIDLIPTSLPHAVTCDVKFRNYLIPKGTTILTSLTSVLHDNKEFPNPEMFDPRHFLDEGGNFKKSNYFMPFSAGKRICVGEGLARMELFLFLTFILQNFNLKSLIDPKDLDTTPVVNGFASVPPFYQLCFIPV
CYP2C19 act: activators of human cytochrome P450 2C19; P33261; recombinant CYP2C19, luciferin-H EGE luminescence; active compounds read high; 0 = fully inhibited enzyme, 1 = untreated enzyme; activation factor at 5 µM; 96,000 tested, under 10 active;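 active = activation factor of at least 2 at 5 µM in the primary screen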
Large screens that a line does not name were inactive. Cut-off read from the data, not from the text of the source, unless noted: active = inhibition above about 30%; inactive = the rest.

CCOC(=O)c1c(C)nc2sc3c(=O)n(-c4ccc(OC)cc4)cnc3c2c1-c1ccc(OC)cc1	CYP2C9 inhib 80.3, CYP2C19 inh 74.3
CCc1nnc(NC(=O)CSc2nc(-c3ccc(OC)cc3)ns2)s1	CYP2C9 inhib 72
O=C(CSc1nc2ccccc2c(=O)[nH]1)c1ccc(O)c(O)c1	CYP2C9 inhib 77
CN(CC(=O)NCc1cccnc1)S(=O)(=O)c1ccc2c(c1)c(=O)n(C)c(=O)n2C	none
CCOc1ccc(NC(=O)CN(C)CC(=O)NC2CCCc3ccccc32)cc1OCC (stereo unspecified)	CYP2C9 inhib 85.8
COC(=O)c1ccc2c(=O)n(CCN3CCOCC3)c(=S)[nH]c2c1	none
CC(=O)c1c(C)nc(-c2ccccc2)nc1NC(=O)C(C)C	CYP2C9 inhib 74
c1ccc(OCCOc2ccccc2-c2nnco2)cc1	CYP2C9 inhib 75.3, CYP2C19 inh 90.6
Cc1ccc2nc(SCC(=O)Nc3c(C)n(C)n(-c4ccccc4)c3=O)[nH]c2c1	none
CC(C)(C)C(=O)COC(=O)c1cccc(NC(=O)c2ccco2)c1	none
c1ccc(Cc2nc3ccccc3n2Cc2ccccc2)cc1	CYP2C9 inhib 92
Clc1cccc(-c2nnc(SCc3nc4ccccc4[nH]3)n2Cc2ccco2)c1	CYP2C9 inhib 87, CYP2C19 inh 82
CCCCn1c(-c2cccs2)nc2nc3ccccc3nc21	PostGolgi ctrl 31
CCOC(=O)c1c(-c2ccc(Cl)cc2)cn2ccccc12	none
Cc1cc(=O)[nH]c(SCCCOc2ccccc2Cl)n1	none
Cc1ccc2[nH]c(=O)c(CN(C)C(=O)c3ccccn3)cc2c1	none
Cc1ccc(CNCc2cc3c(C(C)(C)C)nn(-c4ccccc4)c3[nH]c2=O)cc1	none
CCCCC(=O)Nc1cccc(-c2nnc(-c3ccccc3)o2)c1	CYP2C9 inhib 74.6, CYP2C19 inh 52.5
C=CCOC(=O)C(C#N)c1nc2ccccc2nc1N1CCN(Cc2ccccc2)CC1 (stereo unspecified)	CYP2C9 inhib 64, CYP2C19 inh 57
C=CCOc1ccc(NC(=O)C(=O)NCCCn2ccnc2)cc1	none
O=C(O)c1cc(S(=O)(=O)N2CCOCC2)ccc1N1CCOCC1	none
Oc1ccc(Br)cc1/C=N/n1cnc2ccccc21	PostGolgi ctrl 32, CYP2C9 inhib 71
CCc1c(C(=O)NC2CCCC2)csc1C	none
COc1ccccc1-c1noc(CCC(=O)Nc2cc(C(F)(F)F)ccc2Cl)n1	CYP2C19 inh 68
FC(F)(F)c1cccc(-c2nnc3ccc(C(F)(F)F)cn23)c1	none
c1ccc(Cc2nnc3sc(-c4ccc5c(c4)OCCO5)nn23)cc1	CYP2C9 inhib 76, CYP2C19 inh 58
c1ccc(CN2CCN(c3nc(-c4ccccc4)nc(-n4ccnc4)n3)CC2)cc1	PostGolgi yeast 48, PostGolgi ctrl 77, CYP2C9 inhib 57
CC1=C(C(=O)OC(C)C)C(c2cccs2)n2ncnc2N1 (stereo unspecified)	none
COc1ccc(CC(=O)Nc2oc(-c3ccccc3)c(-c3ccccc3)c2C#N)cc1OC	none (no result: CYP2C9 inhib, CYP2C9 act, CYP2C19 inh, CYP2C19 act)
CCOC(=O)C1CCCN(C(=O)c2ccc3c(c2)NC(=O)C(N2CCOCC2)S3)C1 (stereo unspecified)	none
CCOC(=O)Cn1c(-c2ccccn2)nc2ccccc21	CYP2C19 inh 51
CCn1c(=O)n(CC(=O)Nc2cc(OC)c(OC)c(OC)c2)c(=O)c2ccccc21	none
CCc1ccc(S(=O)(=O)NCc2cn3ccccc3n2)s1	CYP2C19 inh 86
CCOC(=O)C1CCCN(C(=O)Cc2ccc(Cl)cc2)C1 (stereo unspecified)	CYP2C9 inhib 76
Cc1c(CCOC(=O)C23CC4CC(CC(C)(C4)C2)C3)sc[n+]1Cc1ccccc1	PostGolgi ctrl 34
COc1ccc(-c2[nH]ncc2/C=N\NS(=O)(=O)c2ccc(Cl)cc2)cc1	PostGolgi ctrl 30.6, CYP2C9 inhib 68.0, CYP2C19 inh 89.6
COc1ccccc1-c1nnc2sc(-c3cc4ccccc4o3)nn12	PostGolgi ctrl 41
Cc1nc(SCc2cccc(F)c2)[nH]c(=O)c1C#N	CYP2C9 inhib 74.8
O=C(CCSc1nc2cc(Cl)ccc2o1)N1CCOCC1	none
CC(C)(C)NC(=O)CSc1nc(O)cc(=O)n1-c1ccccc1	none
N#Cc1nc(-c2ccco2)oc1NCCCn1ccnc1	CYP2C9 inhib 84, CYP2C19 inh 86
COc1ccc(NC2CC(=O)NC2=O)cc1 (stereo unspecified)	none
CN1CCN(c2ccc([N+](=O)[O-])c(-n3nc(-c4ccccc4)c4ccccc4c3=O)c2)CC1	none
CCOC(=O)c1oc2ccccc2c1NC(=O)COc1ccc(F)cc1	none
COc1ccc(-c2cc(C(=O)Nc3c(C)nn(Cc4ccc(Cl)cc4)c3C)no2)cc1	CYP2C19 inh 51
Cc1c(C(C)(C)C)c(C=S)n2ccccc12	none
Cc1nn(C)c(Oc2ccccc2)c1CCNS(=O)(=O)c1ccc(Cl)cc1	CYP2C9 inhib 80, CYP2C19 inh 97
COc1ccc(S(=O)(=O)N(CC(N)=O)C2CCCCC2)cc1Cl	CYP2C19 inh 72
Cn1c(SCC(=O)N2CCN(c3cccc(Cl)c3)CC2)nnc1-c1ccncc1	none
O=C(NCCc1ccccc1)C1CCN(S(=O)(=O)c2ccc(-c3nn[nH]n3)cc2)CC1	CYP2C9 inhib 83
O=C(c1cccs1)N(Cc1ccco1)C1CCS(=O)(=O)C1 (stereo unspecified)	CYP2C19 inh 56
CCOc1ccc(C(=O)N(CN2CCCC2=O)c2ccccc2)cc1	none
COc1cccc2cc(C(=O)C3=C(O)C(=O)N(Cc4ccco4)C3c3cccnc3)oc12 (stereo unspecified)	none
CC1=C(C(=O)Nc2ccccc2)C2(CCCCC2)C(C#N)=C(SCC(N)=O)N1	none
CCOC(=O)Cc1csc(NS(=O)(=O)c2ccc3c4c(cccc24)C(=O)N3CC)n1	CYP2C9 inhib 95
CN(Cc1ccccc1)S(=O)(=O)c1cccs1	CYP2C19 inh 98
CCc1ccc(NC(=O)CN(c2ccc3c(c2)OCO3)S(=O)(=O)c2c(C)noc2C)cc1	none
CC1(C)CC(=O)C2=C(C1)OC(=O)C2(NC(=O)c1cccs1)C(F)(F)F (stereo unspecified)	CYP2C9 inhib 55.8
CC1CCCN(c2c([N+](=O)[O-])c(=O)oc3ccccc23)C1 (stereo unspecified)	CYP2C19 inh 94
Cc1ccc(C2C(C#N)=C(N)Oc3cc4c(cc32)OCO4)cc1 (stereo unspecified)	CYP2C9 inhib 74, CYP2C19 inh 72
c1ccc2c(CN3CCOCC3)c3ccccc3c(CN3CCOCC3)c2c1	none
O=C(CSc1nc2sc3c(c2c(=O)n1-c1ccccc1)CCCC3)NCc1ccco1	PostGolgi ctrl 31.6
O=C(Nc1nc(-c2ccncc2)cs1)c1ccc(S(=O)(=O)N2CCOCC2)cc1	none
CCCCCCNC(=O)C(C(=O)OCC)C1CCCCC1 (stereo unspecified)	none
Cc1nn(C)c(C)c1CN(C)C(=O)c1cnn2c1NC(c1ccccc1)CC2C(F)(F)F (stereo unspecified)	CYP2C9 inhib 65
